Screening data from PubChem BioAssay.
Only some compounds are listed: those with a hit (about 8.9% of all), similar ones and a draw of the others.
KB-V1 cytotox: qHTS assay for MDR1-selective chemotherapeutics: Primary screen using the drug-selected MDR subline cells KB-V1 | KB-V1 MDR cells viability, CellTiter-Glo, 72 h | Potency, µM (titrated, usually from 46.1 µM), most hits filed as cytotoxic | hit rate 3.4% among 400,000 | AID 1347076, 2019; also: potency is read from the fitted curve at half-maximal effect; % is scaled to controls: 0 for no effect and ±100 for the full control effect; nearly all actives have a fitted effect of over 60% in size
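Cytotoxicity toward P-gp-expressing KB-V1 cells was determined as loss of CellTiter-Glo luminescence after 72 h at 37 degrees C. Compounds were tested in quantitative HTS format across a concentration range, with curves fitted to normalized data.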
DRD3 agonist: qHTS of D3 Dopamine Receptor Agonist: qHTS | max activation, % | hit rate 0.58% among 410,000 | D3R DiscoveRx beta-arrestin cells, luminescence, 90 min | D(3) dopamine receptor (Homo sapiens), P35462; in the data active = max activation above about 30%; also: 0% is about no effect
Target sequence (P35462 whole entry, looked up): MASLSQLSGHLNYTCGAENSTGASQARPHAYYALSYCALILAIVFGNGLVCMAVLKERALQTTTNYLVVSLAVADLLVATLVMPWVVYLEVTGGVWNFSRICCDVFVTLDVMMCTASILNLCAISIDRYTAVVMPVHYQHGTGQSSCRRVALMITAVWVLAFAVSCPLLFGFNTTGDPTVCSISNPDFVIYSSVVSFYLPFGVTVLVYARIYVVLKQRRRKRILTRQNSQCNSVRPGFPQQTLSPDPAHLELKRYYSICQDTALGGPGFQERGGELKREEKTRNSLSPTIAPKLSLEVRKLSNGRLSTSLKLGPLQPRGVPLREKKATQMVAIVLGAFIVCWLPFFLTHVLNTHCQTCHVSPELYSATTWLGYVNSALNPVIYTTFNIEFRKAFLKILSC
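Agonist mode: compounds and dopamine controls were applied to plated cells for 90 min at 37 degrees C after an overnight attachment at 1500 cells/well. Luminescent read-out followed 30 - 60 minutes at room temperature with DiscoveRx detection reagent.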
MCF10A rereplic: A quantitative high throughput screen for small molecules that induce DNA re-replication in MCF 10a normal breast cells. Potency, µM (highest dose often 46.1 µM), inactives show at the highest dose activity, positive = re-replication, most hits filed as activators. MCF 10A DNA re-replication, Hoechst nuclear intensity, 48 h. hit rate 2.9% among 350,000; also: potency is read from the fitted curve at half-maximal effect; % of control where 0% means no effect; nearly all actives have a fitted effect of over 50% in size
KB-3-1 cytotox: qHTS assay for MDR1-selective chemotherapeutics: Primary screen using the parental adenocarcinoma cell KB-3-1 | KB-3-1 viability, CellTiter-Glo ATP luminescence, 72 h | Potency, µM (top dose mostly 46.1 µM), actives largely listed as cytotoxic | hit rate 1.4% among 400,000; also: potency is read from the fitted curve at half-maximal effect; % is scaled to controls: 0 for no effect and ±100 for the full control effect; nearly all actives have a fitted effect of over 60% in size
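Parental KB-3-1 adenocarcinoma cells in phenol-red-free DMEM with 10% FBS were pin-treated with compounds at several concentrations, incubated 72 h at 37 °C, and viability read by CellTiter-Glo luminescence; concentration-effect curves were fitted after normalization.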
SW480 rereplic: A quantitative high throughput screen for small molecules that induce DNA re-replication in SW480 colon adenocarcinoma cells; hit rate 1.8% among 340,000; SW480 DNA re-replication, Hoechst DNA content imaging, 48 h; Potency, µM (highest dose often 46.1 µM), for inactives: at the highest dose re-replication activation, hits mostly activators; AID 624297, 2012; also: potency is read from the fitted curve at half-maximal effect; % of control where 0% means no effect; nearly all actives have a fitted effect of over 55% in size
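250 cells/well; 23 nL cpd via pin tool; 48 hr, 37 C, 5% CO2; Hoechst 40 min; imager read of total nuclear intensity, ex 405/em 500-530 nm.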
D3 antag: qHTS of D3 Dopamine Receptor Antagonist: qHTS; D(3) dopamine receptor (Homo sapiens), P35462; D3R cells, DiscoveRx beta-arrestin luminescence, antagonist mode; stronger effect = lower value; max response, negative = inhibition, %; hit rate 2.5% among 360,000; AID 652054, 2013; in the data active = max response below about -50%; inconclusive = no clear call, values can overlap the other calls; also: % is scaled to controls: 0 for no effect and ±100 for the full control effect
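Cells expressing the human receptor were seeded at 1500 cells/well, incubated overnight at 37 degrees C in 5% CO2, then exposed to library compounds with dopamine controls for 90 minutes at 37 degrees C before luminescent detection.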
The depositor's hits bear a star; i = inactive; ? = inconclusive; · = no result shown; [ ] = remark or other dose. Unless noted, calls follow the shape of the dose curve; as a rule, active = well fitted curve in the direction sought with a large enough effect; inconclusive = small, poorly fitted or top-dose-only effect, or another doubt; inactive = no such curve, though single readings can be large; an effect the other way counts as inactive or inconclusive.

SMILES	KB-V1 cytotox	DRD3 agonist	MCF10A rereplic	KB-3-1 cytotox	SW480 rereplic	D3 antag
CC(=O)Nc1ccc(C(=O)OCC(=O)NC(=O)NCc2ccccc2)cc1	i	-4	·	i	·	-10
COc1cc(NC(=O)CSc2c3c(nc4ccccc24)CCC3)cc(OC)c1OC	15µM*	9	0%	i	46%	3
CCOC(=O)[C@]12CCC=C1N(Cc1cccc3ccccc13)C(=O)[C@H](CC(=O)N1CCSCC1)C2	?	-8	·	i	·	?
CCOC(=O)c1cc(S(=O)(=O)NCc2cccc(Cl)c2)[nH]n1	?	8	·	i	·	·
CC(C)[C@H](NC(=O)N1CC(=O)Nc2ccccc21)C(=O)N1CCC[C@H]1C(=O)O	?	-31	-6%	i	-1%	0
Cc1nc(NCCCN2CCOCC2)c2cnn(-c3ccccc3)c2n1	i	-19	19%	i	-3%	-51*
Cn1c(CN2CCCCC2)nc2cc(NC(=O)c3ccc(F)cc3)ccc21	21µM*	-7	9%	?	?	-25
CSc1ccc(C2C(C#N)=C(N)Oc3cc4c(cc32)OCO4)cc1 (centres undefined)	4.6µM*	-11	?	i	?	-25
Cc1ccc2[nH]c(=O)c(CN(Cc3ccco3)C(=O)c3ccncc3)cc2c1	?	1	?	12µM*	?	-14
O=C(CSc1nnc(CNc2ccc(Cl)cc2)n1Cc1ccccc1)NCc1ccco1	i	0	10%	i	-10%	?
O=C(NC(=S)Nc1ccc(S(=O)(=O)Nc2nccs2)cc1)c1ccc(Br)o1	i	-1	29%	i	4%	?
CCOC(=O)COc1ccc2ccccc2c1/C=C/[N+](=O)[O-]	?	-7	?	18µM*	?	-52*
COc1cc(C=Cc2nnc3c4ccccc4cnn23)cc(OC)c1OC	i	6	·	i	·	33
Cc1cc(C)c2c(CN3CCCCCCC3)cc(=O)oc2c1	i	-8	·	i	·	-25
CN(C)c1ccc(/C=C(\C#N)C(=O)c2ccccc2)cc1	i	1	2%	i	-6%	-10
Cc1c(/C=C(\C#N)C(=O)Nc2cccc(Cl)c2)c2ccccc2n1Cc1ccccc1Cl	i	-14	·	?	·	·
COc1ccc(/C=C/C(=O)c2ccc3c4c(cccc24)CC3)cc1	?	-15	18µM*	?	?	0
O=C(Nc1cccc(C(F)(F)F)c1)c1sc(Cl)nc1C(F)(F)F	i	-4	21µM*	i	-5%	-18
COc1ccc2c(c1)c[n+](C)c1c3cc(OC)c(OC)cc3ccc21	i	4	·	2.9µM*	·	-4
Cc1ccc(NC(=O)CN(c2ccccc2)S(=O)(=O)N(C)C)cc1Cl	12µM*	-7	·	?	·	·
Cc1ccc(NC(=O)C2(C)CCN2C(=O)CC(c2ccccc2)c2ccccc2)cc1 (centres undefined)	?	67*	·	i	·	-25
Cc1ccc(NC(=S)NNC(=O)C2CC2c2ccc(C)cc2)cc1 (centres undefined)	i	-7	8%	i	39%	-6
CCCc1cc(=O)[nH]c(SCc2cc(=O)oc3cc(C)c(C(C)C)cc23)n1	21µM*	-6	?	i	0%	0
CCOc1ccc(N2CC(C(=O)Nc3nnc(Cc4ccc(OC)c(OC)c4)s3)CC2=O)cc1 (centres undefined)	i	5	7%	i	?	7
O=[N+]([O-])c1c(Nc2cccc(O)c2)cc(Cl)c2nonc12	?	-29	?	18µM*	?	-131*
Oc1ccc(Cl)c2cccnc12	?	-17	?	?	21µM*	-59*
